# Assay outcomes deposited in PubChem BioAssay by National Center for Advancing Translational Sciences (NCATS).
# Compounds with a hit are over-represented: about 9.4% of the library has one in this group of screens.
# NPC1 prom act: qHTS Assay for NPC1 Promoter Activators; AID 485313, 2010; 2.4% of 320,000 active; Huh7 NPC1 promoter luciferase reporter, 24 h; Potency, µM (series often up to 9.22 µM), for the others: top-dose activation, actives largely listed as activators; further: % of control where 0% means no effect; nearly all actives have a fitted effect of over 60% in size
#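 Cells: Huh7 expressing luciferase under the NPC1 promoter, 1500/well. Seeded 2 h, compound added, incubated 24 h at 37 °C. Luciferase reagent, 10 min ambient, then luminescence.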
# Rab9 promoter act: qHTS Assay for Rab9 Promoter Activators. Potency, µM (series often up to 9.22 µM), inactives show at the top dose activation, negative = inhibition, actives largely listed as activators. Huh7 Rab9 promoter-luciferase reporter, luminescence, 24 h. 2.8% of 320,000 active; further: % of control where 0% means no effect; nearly all actives have a fitted effect of over 60% in size
#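 Luminescence from Amplite-detected luciferase (10 minutes, ambient) reports Rab9 promoter activation. Before that, stable Rab9-luciferase Huh7 cells (1500/well, reduced-serum OP-MEM I plus 10% FBS) were exposed to compound for 24 hours at 37C.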
# SMN2 splice up: qHTS Assay for Enhancers of SMN2 Splice Variant Expression; HEK293 SMN2-luciferase splicing reporter, luminescence, 30-36 h; Potency, µM (titrated, usually from 46.1 µM), inactives show top-dose activity change, positive = activation, hits mostly activators; 2.8% of 210,000 active; AID 1458, 2008; further: % of control where 0% means no effect; nearly all actives have a fitted effect of over 55% in size
#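 HEK293 cells carry an SMN2 […]–luciferase reporter in which exon 7 inclusion puts luciferase in frame. Cells were plated 10-12 h before compound addition, then incubated 30-36 h at 37C. ONE-Glo luminescence was read; sodium butyrate at 4.5 mM final served as control.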
# ELG1 repair inh: qHTS screen for small molecules that inhibit ELG1-dependent DNA repair in human embryonic kidney (HEK293T) cells expressing luciferase-tagged ELG1; HEK293T ELG1-luciferase reporter, luminescence, 16 h; DNA damage induced by 5-fluorouridine; Potency, µM (series often up to 46.1 µM), for the others: at the top dose activity change, negative = inhibition, usual class: inhibitors; AID 504467, 2011; 2.3% of 330,000 active; further: on the % scale 0 is the no-effect control and ±100 the full control effect; nearly all actives have a fitted effect of over 55% in size
#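 Reporter activity after DNA damage by 5-fluorouridine is monitored. Compound-treated cells incubate 16 hr at 37 °C, then ONE-Glo is added for 30 min before luminescence reading.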
# ELG1 genotox: qHTS screen for small molecules that induce genotoxicity in human embryonic kidney (HEK293T) cells expressing luciferase-tagged ELG1; AID 504466, 2011; HEK293T ELG1-luciferase reporter, luminescence, 16 h; 1.3% of 330,000 active; Potency, µM (series often up to 46 µM), for the others: at the highest dose activity change, positive = activation, most hits filed as activators; further: % of control where 0% means no effect; nearly all actives have a fitted effect of over 60% in size
#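 Cells (2,000/well) expressing the ELG1-luciferase fusion are dosed by pin tool and kept 16 hr at 37 °C, 5% CO2. Signal comes from ONE-Glo luciferase reagent after 30 min at room temperature.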
# FLuc counter: qHTS profiling assay for firefly luciferase inhibitor/activator using purifed enzyme and Km concentrations of substrates (counterscreen for miR-21 project). purified FLuc, Km substrates, luminescence inhibition. 6.9% of 360,000 active. Luciferin 4-monooxygenase (Photinus pyralis), P08659. Potency, µM (series often up to 57.5 µM), for inactives: top-dose activity change, negative = inhibition, actives largely listed as inhibitors. AID 588342, 2011;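 further: plate controls were vehicle for no effect and reference inhibitor for full effect; nearly all actives have a fitted effect of over 55% in size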
# Target sequence (P08659 whole entry, looked up): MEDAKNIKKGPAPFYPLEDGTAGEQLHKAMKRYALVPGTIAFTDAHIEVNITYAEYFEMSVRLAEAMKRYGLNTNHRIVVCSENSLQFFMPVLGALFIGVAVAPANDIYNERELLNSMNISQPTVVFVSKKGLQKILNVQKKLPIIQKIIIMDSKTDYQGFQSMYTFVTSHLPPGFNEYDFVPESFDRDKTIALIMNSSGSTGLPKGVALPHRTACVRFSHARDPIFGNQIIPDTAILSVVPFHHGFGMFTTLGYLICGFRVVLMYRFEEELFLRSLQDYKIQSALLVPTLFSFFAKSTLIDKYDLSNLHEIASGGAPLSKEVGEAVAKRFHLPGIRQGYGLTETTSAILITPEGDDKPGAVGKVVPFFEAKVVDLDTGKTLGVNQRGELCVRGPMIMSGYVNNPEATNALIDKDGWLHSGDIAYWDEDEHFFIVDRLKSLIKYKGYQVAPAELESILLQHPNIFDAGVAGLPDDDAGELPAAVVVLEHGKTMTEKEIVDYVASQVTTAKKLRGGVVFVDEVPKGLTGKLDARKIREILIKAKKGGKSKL
#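 Biochemical qHTS of compounds, final roughly 60 µM downward over six points, against 10 nM purified firefly luciferase using Km concentrations of substrates (10 uM D-luciferin, 10 uM ATP) in Tris acetate pH 7.5 buffer; luminescence output.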
# * marks the source's active call; other numbers are inactive results; ? = inconclusive; / = no result shown; [ ] = another dose, or the depositor's remark. The call rests on the fitted dose curve; in most records, active means well fitted curve in the direction sought with a large enough effect; inconclusive means small, poorly fitted or top-dose-only effect, or another doubt; inactive means no such curve, though single readings can be large; an effect the other way counts as inactive or inconclusive. Potency means the concentration at half of the fitted maximal effect.
SMILES,NPC1 prom act,Rab9 promoter act,SMN2 splice up,ELG1 repair inh,ELG1 genotox,FLuc counter
N/C(=N\OC(=O)CCC1CCCC1)c1ccc([N+](=O)[O-])cc1,-1.8%,0.5%,/,-8.9%,9.4%,?
CN(C)S(=O)(=O)Oc1ccc(C(=O)Nc2cccc(C(F)(F)F)c2)cc1,-9.3%,-8.5%,-64.4%,20.6µM*,-3.8%,?
CC(=O)c1ccc(N(C)C)cc1,-0.5%,-0.1%,18.6%,14.5%,6.9%,-3.1%
COc1ccccc1NC(=O)CN1CCC(n2nnc3cc(F)ccc32)CC1,1.7%,-1.0%,-13.0%,20.6µM*,5.2%,-0.1%
Cc1ccsc1C(=O)OCC(=O)NC1CCCC1,?,?,/,?,?,21.3µM*
COc1ccccc1C1Nc2c(sc3nc(C)cc(C)c23)C(=O)N1c1ccccc1 (configuration not stated),/,/,12.6µM*,/,/,?
CC(=O)c1ccc(NC(=O)Nc2ccc([N+](=O)[O-])cc2)cc1,?,27.0%,12.6µM*,?,?,-16.3%
Cc1ccc(N2C(=O)[C@@H]3CSC(c4ccc(Cl)cc4)N3C2=O)cc1 (some centres not stated),/,/,-11.7%,/,/,-1.6%
Cc1ccc(-c2nn3c(C)nnc3c3ccccc23)cc1S(=O)(=O)N(C)CCO,-3.0%,-1.1%,?,?,18.4µM*,1.0%
Cc1cc(C(=O)COC(=O)CCC(=O)c2ccc3c(c2)OCCO3)c(C)n1Cc1ccco1,8.8%,11.9%,7.8%,?,?,8.49µM*
CC(=O)c1ccccc1OCC(=O)Nc1cccc(S(=O)(=O)N2CCCC2)c1,6.9%,-1.3%,/,?,-1.8%,16.9µM*
COC(=O)c1cc(OC)c(OC)cc1NC(=O)c1ccc(C)o1,-2.7%,6.0%,-26.8%,23.1µM*,-3.8%,-9.1%
Cc1cccc(NC(=O)CCS(=O)(=O)c2ccc3c(c2)n(C)c(=O)c(=O)n3C)c1C,/,/,10.1%,/,/,0.7%
Cc1ccc(Cn2ccc(NC(=O)c3cc(-c4ccccc4)on3)n2)cc1,-5.0%,-3.7%,-1.4%,-8.4%,3.1%,6.2%
O=C(CSC1=Nc2ccccc2C2=NC(CCC(=O)NC3CCCCC3)C(=O)N12)Nc1cccc(C(F)(F)F)c1 (configuration not stated),/,/,11.9%,/,/,2.3%
CC1=CN2C(=N)/C(=C/c3ccc(Sc4ccc(C)cc4)o3)C(=O)N=C2S1,6.5%,-8.1%,2.4%,26.4%,1.3%,19µM*
Nc1ccc(S(=O)(=O)NCCS(=O)(=O)O)cc1,/,/,-3.1%[9.22 µM],/,/,/
O=C(Nc1cccc(F)c1)Nc1ccc2c(c1)OCO2,2.24µM*,2.82µM*,/,?,?,7.57µM*
CCOc1ccc(/C=C2\SC(=S)N(CCC(=O)Nc3ccccc3C(=O)O)C2=O)cc1,1.9%,?,/,-7.5%,6.2%,15.1µM*
O=C(O)CCc1ccc(-c2ccc(Br)cc2)o1,11.2%,5.4%,5.1%,?,4.4%,15.1µM*
Cc1ccn2c(c1)nc(=O)c1cc(S(=O)(=O)N3CCC(C)CC3)c(Cl)cc12,/,/,6.0%,/,/,-0.6%
N[C@H](C(=O)O)C1C(C(=O)O)C1C(=O)O (some centres not stated),/,/,13.6%,/,/,/
O=C(NCCNC(=O)c1cc(Cl)ccc1Cl)c1ccccn1,1.6%,3.9%,/,5.8%,2.1%,-0.8%
Cc1cc(C(=O)COC(=O)c2ccc(Br)o2)c(C)n1Cc1ccco1,26.4%,3.16µM*,-4.6%,?,?,2.69µM*
CCCCCn1c(N2CCN(Cc3ccccc3)CC2)nc2c1c(=O)[nH]c(=O)n2C,-1.4%,-9.8%,6.3%,16.4µM*,-4.5%,6.9%
SMILES,NPC1 prom act,Rab9 promoter act,SMN2 splice up,ELG1 repair inh,ELG1 genotox,FLuc counter
COc1ccc(/C=C2\Sc3ccc(C(=O)NC4CC4)cc3N(C)C2=O)cc1OC,1.3%,-2.9%,/,11.6µM*,-4.3%,-16.9%
COc1ccc2nc(NC(=O)CS(=O)(=O)c3ccc(C)cc3)sc2c1,-0.9%,0.2%,/,10.3%,-11.4%,?
Cn1c(=O)[nH]c(=O)c2c1nc(CN1CCN(c3cccc(Cl)c3)CC1)n2CCCc1ccccc1,0.5%,-6.1%,-8.1%,9.2µM*,-11.2%,0.0%
COc1cc(/C=N/Nc2ccc(C(F)(F)F)cn2)ccc1O,0.9%,11.0%,24.8%,?,15.8%,?
C=C/C(=C\C)C[C@@H](CC(=O)N[C@@H](CCC(=O)O)CC(=O)O)NC(=O)[C@@H]1CNCC[C@H]1NC(=O)C[C@@H](NC(=O)C[C@H](Cc1ccccc1)NC(=O)[C@@H]1CCCC[C@H]1N)C(C)C,/,/,7.5%,/,/,/
CCOc1ccc(NC(=O)Cn2c(=O)n(CC(=O)NCc3ccccc3Cl)c(=O)c3sccc32)cc1,/,/,-4.4%,/,/,-3.7%
CSc1ccc(CCNC(=O)Cn2nc(C)n3c(cc4sccc43)c2=O)cc1,/,/,-7.4%,/,/,-2.3%
COc1ccccc1NC(=O)c1ccccc1NC(=O)c1cc(Cl)ccc1NC(=O)c1ccco1,-1.4%,3.5%,9.8%,-20.2%,0.8%,8.9%
Cc1nc(NC(=O)c2ccc(Cl)cc2)sc1-c1csc(Nc2cccc(F)c2)n1,14.0%,0.2%,-9.1%,0.9%,-3.0%,10.7µM*
COc1ccc2c(c1)oc(=O)c1ccccc12,-4.2%,6.5%,0.8%,?,16.0%,?
O=C(NCc1ccccc1Cl)C1CCCN(c2nc3ccsc3c(=O)s2)C1 (configuration not stated),-4.5%,-7.4%,-2.2%,21.9%,9.1%,-1.5%
COc1ccc2c(c1)CC(C(=O)N1CCC(C(N)=O)CC1)CO2 (configuration not stated),/,/,/,/,/,-0.2%
O=C(O)c1ccc(Cl)c(S(=O)(=O)Nc2cccc(C(=O)Nc3cccc(C(F)(F)F)c3)c2)c1,-0.9%,0.6%,-5.3%,1.6%,1.3%,15.1µM*
COc1ccc(-n2nc(C(=O)Nc3ccc(C(C)=O)cc3)nc2-c2ccccc2)cc1,/,/,/,/,/,-2.9%
CCOC(=O)C1CCN(S(=O)(=O)c2cccc(-c3cn4cccnc4n3)c2)CC1,-6.9%,?,-31.1%,13µM*,2.0%,5.7%
COc1ccc(C(=O)Nc2cccc(C(=O)N3CCCC3)c2)cc1,?,21.6%,?,?,?,15.1µM*
O=C(NCCSCc1c(F)cccc1Cl)Nc1ccccc1,17.7%,9.0%,/,13.5%,3.5%,16.9µM*
